“And” between values parts separate entries of the source, which are not always exact repeats. Equal values may be shown once. The source made the active and inactive calls.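 Rule for the calls, unless noted: active = compounds whose cell count with miR-34 switched on is under 0.7 times the count with it off; inactive = the rest.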
What was measured:
[1] = system: Aerobactin synthetase IucA (Klebsiella pneumoniae); assay: inhibition of K. pneumoniae IucA enzyme – biochemical, Tocris library, absorbance (AID 1345561; call rule not given here;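 note: 100% = enzyme without compound and 0% = no enzyme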); details: purified IucA enzyme assay, absorbance (OD) read-out; stronger effect = lower value;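 tested at 8 µM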
[2] = viability loss with induced miR-34 in A549 – imaging, A549 dox-inducible miR-34, nuclei and caspase counts, primary screen (AID 1347080); details: A549 miR-34 inducible, Hoechst nuclei count, 48 h
[3] = galactose survival enhancers in mitochondrial complex I cybrids – cell-based, galactose medium, ATP luminescence, primary screen (AID 1645843;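 active = z-score of at least 1.8 in each of two replicates, scored against plate mean and spread of sample wells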;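 note: positive z means more ATP and so rescue of galactose-driven cybrid death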); details: complex I mutant cybrid cells, 72 h, stronger effect = higher value
[4] = stronger effect = lower value, cell number ratio, induced over uninduced
[5] = measured here: relative caspase fold change +Dox/-Dox
[6] = measured here: total cells with miR-34 induction, stronger effect = lower value
[7] = measured here: total cells without miR-34 induction

Compound | remaining activity [1] | fold change [2, 4] | fold change [2, 5] | cell count [2, 6] | cell count [2, 7] | z-score [3]
c1ccc2sc(N3CCN(Cc4ccc5c(c4)OCO5)CC3)nc2c1 | 98.7% (inactive) | 0.958 (inactive) | 0.859 | 9100 | 9500 | -0.155 (inactive)
Brc1cc2c(cc1[C@H]1Nc3ccccc3[C@H]3C=CC[C@H]31)OCO2 (racemic) | 123% (inactive) | 0.953 (inactive) | 1.69 | 6570 | 6900 | -0.975 (inactive)
O=C(Nc1cccc2cccnc12)c1ccc(N2C(=O)[C@@H]3[C@H](C2=O)[C@@H]2C=C[C@H]3C2)cc1 | 115% (inactive) | 1 (inactive) | 0.754 | 6560 | 6550 | -0.025 (inactive)
NC(C(=O)O)c1ccc(C(=O)O)c(O)c1 (stereo not drawn) | 93.9% (inactive) | 0.966 (inactive) | 1.12 | 9030 | 9350 | -0.31 (inactive)
CO[C@@H]1[C@H](O)[C@@H](CO)O[C@H]1n1cnc2c(NC3CCCCC3)ncnc21 | 99.6% (inactive) | 0.954 (inactive) | 1.32 | 8920 | 9350 | 0.065 (inactive)
CN(N=O)C(=O)N[C@H]1C(O)O[C@H](CO)[C@@H](O)[C@@H]1O (stereo partly drawn) | 111% (inactive) | 0.958 (inactive) | 0.621 | 8770 | 9160 | -0.2 (inactive)
CN1Cc2c(C(=O)OC(C)(C)C)ncn2-c2ccsc2C1=O | 105% (inactive) | 0.89 (inactive) | 1.34 | 7080 | 7950 | 0.15 (inactive)
COc1ccc(NS(=O)(=O)c2ccc(I)cc2)cc1N1CCN(C)CC1 | 112% (inactive) | 0.956 (inactive) | 0.589 | 6570 | 6870 | -0.545 (inactive)
CN1c2cc3c(cc2N=C(c2ccc(C(=O)O)cc2)c2ccccc21)C(C)(C)CCC3(C)C | 106% (inactive) | 0.924 (inactive) | 2 | 7660 | 8280 | -0.495 (inactive)
CC(=O)N1CCN(C)CC1 | 118% (inactive) | 0.971 (inactive) | 0.837 | 8470 | 8720 | 0.29 (inactive)
CC(=O)NCCc1c(Cc2ccccc2)[nH]c2ccccc12 | 105% (inactive) | 1.03 (inactive) | 0.867 | 7430 | 7230 | 0.025 (inactive)
CC[C@H](CO)Nc1nc(Nc2cccc(-c3ccccn3)c2)c2ncn(C(C)C)c2n1 | 119% (inactive) | 1.12 (inactive) | 1.35 | 1500 | 1340 | -0.95 (inactive)
CCCCCCCNS(=O)(=O)c1cccc2c(Cl)cccc12 | 95% (inactive) | 0.865 (inactive) | 0.629 | 8130 | 9410 | -0.5 (inactive)
c1ccc(C2NNCC2c2ccnc3ccccc23)nc1 (stereo not drawn) | 101% (inactive) | 0.908 (inactive) | 1.57 | 8690 | 9570 | -0.15 (inactive)
OC[C@H]1O[C@@H](n2cnc3c(NC4CCCC4)nc(Cl)nc32)[C@H](O)[C@@H]1O | 122% (inactive) | 0.891 (inactive) | 0.662 | 8890 | 9980 | 0.55 (inactive)
FC(F)(F)c1cccc(-c2noc(-c3cc(-c4ccccc4)c(C(F)(F)F)s3)n2)c1 | 101% (inactive) | 0.966 (inactive) and 0.884 (inactive) | 1.01 and 0.898 | 5830 and 8210 | 6040 and 9290 | 0.175 (inactive)
CCCCc1nn(-c2ccccc2C(F)(F)F)c(=O)n1Cc1ccc(-c2ccccc2S(=O)(=O)NC(=O)c2sccc2C)cc1 | 91.8% (inactive) | 0.921 (inactive) | 1.21 | 7450 | 8080 | 4.89 (active)
CCc1cc2c(c(CC)n1)CCC(=O)N2Cc1ccc(-c2ccccc2-c2nn[nH]n2)cc1 | 89.1% (inactive) | 0.902 (inactive) | 0.831 | 8410 | 9320 | 1.93 (inactive)
CC1(C(=O)O)NCCc2cc(O)c(O)cc21 (stereo not drawn) | 123% (inactive) | 0.987 (inactive) | 0.804 | 8540 | 8650 | -0.015 (inactive)
CC(C)C[C@H](NC(=O)N1CCCCCC1)C(=O)N[C@H](Cc1cn(C)c2ccccc12)C(=O)N[C@H](Cc1ccccn1)C(=O)O | 87.9% (inactive) | 0.819 (inactive) | 0.926 | 7880 | 9620 | 1.25 (inactive)
CCCc1c(OCC(O)COc2ccc3c(=O)cc(C(=O)O)oc3c2CCC)ccc(C(C)=O)c1O (stereo not drawn) | 110% (inactive) | 0.998 (inactive) | 0.8 | 8250 | 8260 | 3.91 (active)
Cc1c(C(=O)NC2CCCCC2)sc2nc3ccc(N)cc3n12 | 120% (inactive) | 0.889 (inactive) | 1.46 | 5970 | 6720 | -0.625 (inactive)
CCc1cc(C(C)=O)c(O)cc1OCCCCCC(C)(C)c1nn[nH]n1 | 116% (inactive) | 0.891 (inactive) | 1.51 | 7060 | 7920 | -0.21 (inactive)
CC1=C(C(=O)OCCN(Cc2ccccc2)c2ccccc2)C(c2cccc([N+](=O)[O-])c2)C(P2(=O)OCC(C)(C)CO2)=C(C)N1 (stereo not drawn) | 131% (inactive) | 0.992 (inactive) | 1.07 | 4790 | 4830 | -0.9 (inactive)
CCOC(=O)c1ncc2[nH]c3cccc(OC(C)C)c3c2c1C | 96.4% (inactive) | 0.924 (inactive) | 0.813 | 5120 | 5540 | -0.64 (inactive)
C/C=C1/C(=O)C[C@H]2[C@@H]3CCC4=CC(=O)CC[C@]4(C)[C@H]3CC[C@]12C | 104% (inactive) | 0.844 (inactive) | 3.69 | 6570 | 7790 | -0.33 (inactive)
O=C(NCCCN1CCCCCC1)C(c1ccccc1)C1CCCCC1 (stereo not drawn) | 115% (inactive) | 0.949 (inactive) | 0.832 | 8370 | 8820 | -0.905 (inactive)

Compound | remaining activity [1] | fold change [2, 4] | fold change [2, 5] | cell count [2, 6] | cell count [2, 7] | z-score [3]
NC(Cn1ccc(=O)n(Cc2ccccc2C(=O)O)c1=O)C(=O)O (stereo not drawn) | 98.2% (inactive) | 0.925 (inactive) | 1.4 | 8950 | 9680 | 0.13 (inactive)
CC(C)[C@H](NS(=O)(=O)c1ccc(-c2ccc(Br)cc2)cc1)C(=O)O | 100% (inactive) | 0.908 (inactive) | 1.47 | 8980 | 9890 | 0.745 (inactive)
Cn1ccc2cc(NC(=O)Nc3cccnc3)ccc21 | 111% (inactive) | 0.984 (inactive) | 0.852 | 8400 | 8540 | 0.405 (inactive)
c1ccc(C(O[C@@H]2CCCN(CCc3ccc4c(c3)OCO4)C2)c2ccccc2)cc1 | 119% (inactive) | 0.989 (inactive) | 1.1 | 8350 | 8440 | -0.585 (inactive)
c1ccc(N2CCN(CCCOc3ccc4c(c3)OCO4)CC2)cc1 | 103% (inactive) | 0.912 (inactive) | 0.762 | 8370 | 9180 | 0.385 (inactive)
C[C@H]([C@@H](O)c1ccc(O)cc1)N1CCC(Cc2ccccc2)CC1 (racemic) | 93.2% (inactive) | 0.927 (inactive) | 0.793 | 8080 | 8720 | -1.02 (inactive)
C[N+](C)(C)CCCCCNCC12CC3CC(CC(C3)C1)C2 | 117% (inactive) | 0.943 (inactive) | 0.772 | 8560 | 9080 | -0.15 (inactive)
O=C1c2ccccc2C(Cc2ccncc2)(Cc2ccncc2)c2ccccc21 | 107% (inactive) | 0.992 (inactive) | 1.04 | 7700 | 7770 | -0.13 (inactive)
NC(=O)N/N=C/c1ccc(Oc2ccc(F)cc2)cc1 | 94.3% (inactive) | 0.798 (inactive) | 2.22 | 7090 | 8890 | 0.135 (inactive)
COc1cc2c(cc1OC)-c1cc3nc4ccccc4nc3n1C(C)(C)C2 | 119% (inactive) | 1.11 (inactive) | 0.782 | 4000 | 3590 | -0.79 (inactive)
CCC1(c2ncc[nH]2)Cc2ccccc2O1 (stereo not drawn) | 118% (inactive) | 0.963 (inactive) | 0.89 | 9330 | 9690 | 0.05 (inactive)
CCCn1c(=O)c2[nH]c(-c3ccccc3)nc2n(CCC)c1=O | 113% (inactive) | 1.13 (inactive) | 0.687 | 4790 | 4230 | -0.115 (inactive)
COc1cc(N)c(Cl)cc1C(=O)CCC1CCN(CCNS(C)(=O)=O)CC1 | 97.5% (inactive) | 0.928 (inactive) | 0.69 | 9240 | 9960 | 1.25 (inactive)
COC(=O)[C@H]1C2C[C@H]3c4[nH]c5ccccc5c4CCN3C[C@H]2CC[C@@H]1O (stereo partly drawn) | 106% (inactive) | 0.968 (inactive) | 0.826 | 8540 | 8820 | -0.115 (inactive)
N[C@@H](C(=O)O)[C@@H](OCc1ccccc1)C(=O)O (racemic) | 110% (inactive) | 0.921 (inactive) | 1.02 | 8010 | 8700 | 0.315 (inactive)
COc1ccc(-c2nc(C(=O)N3CCN(C)CC3)sc2-c2ccc(OC)cc2)cc1 | 116% (inactive) | 0.946 (inactive) and 0.989 (inactive) | 2.48 and 0.892 | 5370 and 9040 | 5680 and 9140 | -0.66 (inactive)
CCS(=O)(=O)N1CCC[C@@H]2CN3CCc4cc(OC)ccc4[C@@H]3C[C@@H]21 | 87.2% (inactive) | 0.945 (inactive) | 0.859 | 8340 | 8820 | 0.46 (inactive)
CCc1cc(C2NNC(C)C2c2ccc3c(c2)OCCO3)c(O)cc1O (stereo not drawn) | 92.2% (inactive) | 1.01 (inactive) | 1.27 | 4520 | 4490 | 0.625 (inactive)
O[C@H](CNC[C@@H](O)[C@H]1CCc2cc(F)ccc2O1)[C@@H]1CCc2cc(F)ccc2O1 | 101% (inactive) | 1.03 (inactive) | 0.967 | 3230 | 3140 | -0.5 (inactive)
O=c1oc(-c2ccc(C(F)(F)F)cc2)nn1Cc1cc(Cl)ccc1O | 93.9% (inactive) | 1.02 (inactive) | 1.81 | 6380 | 6280 | -0.655 (inactive)
CC1=C(/C=C/C(=C/C=C/C(C)=C/C(=O)O)c2ccc(C)cc2)C(C)(C)CCC1 | 105% (inactive) | 0.936 (inactive) | 1.77 | 6950 | 7420 | 0.99 (inactive)
O=C(O)COc1ccc(OCCNC[C@@H](O)COc2ccccc2)cc1 | 89.3% (inactive) | 0.984 (inactive) | 1.02 | 8850 | 8990 | 0.955 (inactive)
CC[C@@H]1Cn2c(c3nc(-c4ccccc4)nc-3n(C)c2=O)N1 | 108% (inactive) | 0.901 (inactive) | 1.44 | 7600 | 8440 | -0.165 (inactive)
COc1ccccc1C1(O)CCN(CCCn2c3ccccc3c3ccccc32)CC1 | 91.1% (inactive) | 0.694 (active) | 1.55 | 323 | 466 | -0.705 (inactive)
CC[N+](C)(CC)CC(=O)Nc1c(C)cccc1C | 109% (inactive) | 0.963 (inactive) | 0.801 | 8930 | 9270 | 0.265 (inactive)
NC(C(=O)O)c1cc(O)ccc1Cl (stereo not drawn) | 120% (inactive) | 1.01 (inactive) | 0.855 | 9170 | 9110 | 4.21 (active)

Source: PubChem BioAssay
